Assay results published in PubChem BioAssay (NCI).
This is part of a sample that, as a whole, favours compounds with a hit. Of some 83,000 tested, about 20% had one in any assay.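 Cell lines were cultured in 96-well plates, exposed to a single compound concentration, and assessed for percent growth 48 hours later.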 A number with no mark means an inactive call. Activity calls are given as the source filed them. Rule for the calls: active = growth percent below 10; inactive = the rest.

Legend:
Test in all cases: NCI-60 one-dose screen, 48 h (100 = growth as untreated, 0 = no growth, -100 = all killed)
[1] = tested on: T-47D breast; conditions: 10 µM unless noted
[2] = tested on: MDA-MB-435 melanoma; conditions: 10 µM unless noted
[3] = tested on: SW-620 colon; conditions: 10 µM unless noted
[4] = tested on: MCF7 breast; conditions: 10 µM unless noted
[5] = tested on: HCT-116 colon; conditions: 10 µM unless noted
[6] = tested on: HCC-2998 colon; conditions: 10 µM
[7] = tested on: KM12 colon; conditions: 10 µM unless noted
[8] = tested on: BT-549 breast; conditions: 10 µM unless noted

SMILES	growth [1]	growth [2]	growth [3]	growth [4]	growth [5]	growth [6]	growth [7]	growth [8]
COc1ccc2c(c1)cn1c3ccc(O)cc3nc(N)c21	37.3%	-16.6% (active)	26.8%	17.2%	18%	22.5%	27.1%	–
Cc1cc(C(O)CN(C)C)cc2c1ccc1cc(C(C)C)ccc12 (stereo not given)	-33% (active)	-80.8% (active)	-89.8% (active)	-99.8% (active)	-100% (active)	-89.1% (active)	-95.5% (active)	–
c1ccc2c(c1)CCN(NCCN1CCCC1)C2	91.4%	–	94.8%	96.5%	85.6%	95%	100%	99.8%
Cc1ccc(-[n+]2c3cc(N)c(C)cc3nc3cc(C)c(Nc4ccccc4)cc32)cc1	-74.7% (active)	-73.6% (active)	-71.8% (active)	-81.8% (active)	-100% (active)	-98% (active)	–	–
O=S1(=O)OC(c2cc(Cl)c(O)c(Br)c2)(c2cc(Cl)c(O)c(Br)c2)c2ccccc21	114%	124%	99.6%	104%	96.7%	103%	106%	–
Oc1ccc(C(c2ccc(O)cc2)C(Cl)(Cl)Cl)cc1	94.3%	104%	114%	111%	83.8%	122%	104%	–
CC(=O)OC(C(=O)c1ccccc1)c1ccccc1 (stereo not given)	95.5%	108%	99.3%	95.8%	95.8%	112%	101%	–
Cc1nc(-c2cn3c(n2)-c2ccc(-c4cnn(C(C)(C)C(N)=O)c4)cc2OCC3)n(C(C)C)n1	-9.88% (active)	27.8%	–	13.7%	20.4%	–	16.2%	14.9%
ClCc1ccc(-c2ccc(Cn3cnc4c(Cl)nc(Cl)nc43)cc2)cc1	-23.5% (active)	4.56% (active)	-31.6% (active)	-31.8% (active)	-59.6% (active)	–	-66.9% (active)	–
O=C(COc1ccc(/C=C2\Cc3ccc(Cl)cc3C2=O)cc1)Nc1nccs1	85.2%	113%	–	89%	–	–	115%	106%
O=[N+]([O-])c1cc(Br)cc2c1[nH]c1ccc(Br)cc12	42.9%	86.4%	67%	45.8%	–	94.3%	71.4%	–
Ic1ccccc1-c1ccccc1	107%	121%	102%	103%	111%	114%	109%	–
Cc1cc(C2(c3ccc(O)c(C)c3)OS(=O)(=O)c3ccccc32)ccc1O	110%	113%	–	101%	104%	114%	110%	–
Clc1nc(Cl)c2ncn(CC#CCn3cnc4c(Cl)nc(Cl)nc43)c2n1	-21.5% (active)	4.04% (active)	-44.7% (active)	-22.8% (active)	-34.6% (active)	–	-45.8% (active)	–
N#Cc1c(NC(=O)c2ccco2)[n+]([O-])c2cc(F)c(F)cc2[n+]1[O-]	71.8%	98%	87.5%	67.5%	101%	–	85%	–
Clc1ccc2c(NCCCNCc3ccc4c(c3)OCO4)ccnc2c1	-0.471% (active)	-34.6% (active)	–	31.5%	–	5.99% (active)	65.4%	51.5%
Clc1nc(Cl)c2ncn(C/C=C\Cn3cnc4c(Cl)nc(Cl)nc43)c2n1	-44.4% (active)	-66.9% (active)	-52.6% (active)	-78% (active)	-71% (active)	–	-69.2% (active)	–
CCOc1ccc(N=C(C)Nc2ccc(OCC)cc2)cc1	105%	115%	104%	102%	104%	104%	117%	–
COc1cc(N2CCC(N(C)C)CC2)ccc1Nc1ncc(Cl)c(Nc2ccccc2P(C)(C)=O)n1	56.2%	23.5%	–	33.1%	-19.6% (active)	–	-1.59% (active)	-14.1% (active)

SMILES	growth [1]	growth [2]	growth [3]	growth [4]	growth [5]	growth [6]	growth [7]	growth [8]
COc1cc2c(cc1OCCCCN1CCN(CC(=O)Nc3ccc(Cl)cc3C(=O)c3ccccc3Cl)CC1)N=CC1CCCN1C2=O (stereo not given)	-65.4% (active)	-93.8% (active)	–	-67.1% (active)	-66.2% (active)	–	-55.5% (active)	–
C=CC(=O)Nc1cccc(Oc2nc(Nc3ccc(N4CCN(C)CC4)cc3)nc3ccsc23)c1	-51% (active)	-93.3% (active)	–	-60.9% (active)	-89.2% (active)	–	-79.1% (active)	-37.5% (active)
CC(=O)C1CC(C)CCC1C(C)C (stereo not given)	71.9%	121%	106%	85.3%	61.6%	104%	98%	–
O=S1(=O)OC(c2ccc(O)c(Cl)c2)(c2ccc(O)c(Cl)c2)c2ccccc21	97.2%	113%	100%	104%	99.8%	103%	103%	–
Cc1c(N)ccc(-c2ccc(N)c(C)c2S(=O)(=O)O)c1S(=O)(=O)O	106%	114%	109%	108%	–	102%	116%	–
O=C(Nc1cccc([N+](=O)[O-])c1)c1ccc(Cl)c(Cl)c1	54.8%	92%	96.2%	49%	56.8%	120%	93.8%	–
COc1ccc2c(CCCc3ccc(Cl)cc3Cl)c3[n+](cc2c1OC)CCc1cc2c(cc1-3)OCO2	3.35% (active)	-71.2% (active)	–	6.01% (active)	–	-83.7% (active)	-55.3% (active)	-28% (active)
C[C@@H](Oc1cc(-n2cnc3ccc(CN4CCN(C)CC4)cc32)sc1C(N)=O)c1ccccc1C(F)(F)F	40.8%	9.74% (active)	–	17.7%	17.6%	–	10.3%	24.9%
O=c1[nH]ccc2c(S(=O)(=O)N3CCCNCC3)cccc12	37.7%	88%	–	85.9%	–	–	93.3%	61.3%
CC1(O)CCC2CC3OC3(C)CCC3OC3(C)C(O)CC1C2(C)C (stereo not given)	116%	113%	99.2%	105%	121%	–	–	–
CC(C)OP(=O)(CCC(=O)c1c[nH]c2ccccc12)OC(C)C	89.5%	–	105%	100%	113%	97.3%	99.9%	117%
Cc1ccc(N)cc1CN1C(=O)c2ccccc2C1=O	110%	106%	108%	108%	93.4%	104%	111%	–
CCCCCc1ccc(C)cc1OC(=O)CCl	102%	117%	103%	98%	109%	109%	106%	–
Brc1ccc([I+]c2ccc(Br)cc2)cc1	16.4%	19.5%	17.8%	7.26% (active)	8.91% (active)	25%	3.55% (active)	–
CCN(CC)c1cc2oc3cc(N)cc(=N)c-3nc2cc1C	39%	-64.8% (active)	24.1%	1.63% (active)	-12.2% (active)	100%	40.2%	–
O=C(N/N=C/c1ccc(Cl)cc1)c1cc(-c2cc3ccccc3o2)nn1-c1ccccc1	85.6%	103%	101%	85.6%	92.3%	–	102%	–
N#CC(C#N)=NO	102%	–	100%	96.1%	92.5%	96.3%	103%	103%
COc1cc2c(cc1OCCCCCN1CCN(c3ncnc4ccccc34)CC1)N=CC1CCCN1C2=O (stereo not given)	10.6%	-72.1% (active)	-1.54% (active)	12.1%	4.44% (active)	–	-16.1% (active)	–
